Laboratory results reported in PubChem BioAssay AID624330 (Southern Research Specialized Biocontainment Screening …, 2012).
Among all 340,000 compounds or so, about 2,100 (0.62%) were called active.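 How the source made its calls: active means first-screen hits whose inhibition reached a set limit at any dose in the follow-up dose series; inconclusive means inhibition above the set first-screen limit but never retested; inactive means the rest.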 Only a sample is shown. Measured potencies and affinities stand elsewhere.

These compounds were tested against Rac GTPase-activating protein 1 (Homo sapiens) (UniProt Q9H0H5) (assay: blockers of MgcRacGAP-driven Rac1 GTP hydrolysis – biochemical, ADP Hunter fluorescence, primary and confirmatory, confirmation (AID 624330;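 further: fluorescence reports GDP produced by GAP-driven GTP hydrolysis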)). Conditions: MgcRacGAP-stimulated Rac1 GTP hydrolysis, at 30 µM, active compounds read high, GST-tagged Rac1 F28L mutant substrate.
Rac GTPase-activating protein 1 (Homo sapiens), sequence (Q9H0H5 whole entry, looked up): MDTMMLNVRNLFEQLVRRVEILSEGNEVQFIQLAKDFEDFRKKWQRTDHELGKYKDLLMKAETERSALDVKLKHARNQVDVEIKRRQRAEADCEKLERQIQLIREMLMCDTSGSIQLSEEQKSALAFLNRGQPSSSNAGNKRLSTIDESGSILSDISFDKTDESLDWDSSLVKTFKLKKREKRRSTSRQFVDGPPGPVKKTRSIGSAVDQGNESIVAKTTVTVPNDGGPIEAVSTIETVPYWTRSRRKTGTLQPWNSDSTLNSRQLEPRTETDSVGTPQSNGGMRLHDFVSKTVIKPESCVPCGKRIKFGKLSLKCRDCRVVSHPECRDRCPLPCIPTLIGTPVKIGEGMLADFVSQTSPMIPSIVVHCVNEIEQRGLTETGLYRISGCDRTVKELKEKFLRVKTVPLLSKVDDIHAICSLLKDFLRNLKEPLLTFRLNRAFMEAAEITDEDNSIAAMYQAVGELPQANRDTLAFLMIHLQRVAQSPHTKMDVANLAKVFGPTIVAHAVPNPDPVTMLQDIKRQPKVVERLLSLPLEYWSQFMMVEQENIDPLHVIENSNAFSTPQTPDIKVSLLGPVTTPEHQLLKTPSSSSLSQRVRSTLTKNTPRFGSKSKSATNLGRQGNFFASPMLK

inhibition, inactive:
CC1(C)CC(=O)C(Br)=C(O)C1 -4.56%
CC1(C)CC(=O)C(C(C2=C(O)CC(C)(C)CC2=O)c2cccc(O)c2)C(=O)C1 (stereo not given) 7.97%
CC1(C)CC(=O)C(C(C2=C(O)CC(C)(C)CC2=O)c2ccco2)C(=O)C1 (stereo not given) 29%
CCCC(C1=C(O)CC(C)(C)CC1=O)C1C(=O)CC(C)(C)CC1=O (stereo not given) 8.39%
CC1(C)CC(=O)C(C(C2=C(O)CC(C)(C)CC2=O)c2ccc(Cl)c([N+](=O)[O-])c2)C(=O)C1 (stereo not given) -0.37%
COc1cccc(C(C2=C(O)CC(C)(C)CC2=O)C2C(=O)CC(C)(C)CC2=O)c1 (stereo not given) -5.78%
CC1(C)CC(=O)C(C(C2=C(O)CC(C)(C)CC2=O)c2cccnc2)C(=O)C1 (stereo not given) 12%
CC1(C)CC(=O)C(C(C2=C(O)CC(C)(C)CC2=O)c2ccc([N+](=O)[O-])cc2)C(=O)C1 (stereo not given) 10.9%
CC[C@@]1(C(=O)OC)N[C@H](CN(C)C(=O)COC)[C@@H]2C(=O)N(C)C(=O)[C@@H]21 6.93%
CC1CC(C)CN(CCCCOc2ccc([N+](=O)[O-])cc2)C1 (stereo not given) 19.1%
CCOC(=O)C1=C(C)NC(=O)NC1/C=C\c1ccccc1 (stereo not given) 15.6%
CCOc1ccc(CCNC(=O)C2=C(C)C(=O)OC23CCC(C)CC3)cc1 (stereo not given) 8.86%
CN1CCN(c2ccc(NC(=S)NC(=O)c3cccc4c(Cl)cccc34)cc2)CC1 9.96%
CCCCNS(=O)(=O)c1cc2c3c(c1)CCN3C(=O)CC2 10.4%
COc1ccc(S(=O)(=O)NCc2cn3c(C)csc3n2)cc1F 7.58%
CN(Cc1nc2ccccc2c(=O)[nH]1)C(=O)COc1ccccc1Cc1ccccc1 4.16%
CNc1ccc(/C=C2\COc3ccccc3C2=O)cc1[N+](=O)[O-] 9.69%
O=C1C(=Cc2ccccc2[N+](=O)[O-])Cc2ccccc21 5.54%
Cc1cc2oc(=O)c(CC(=O)NCCCO)c(C)c2c2occ(C(C)(C)C)c12 4.92%
CCOc1cc(/C=N/NC(=O)c2cccnc2)ccc1OCC(N)=O 3.29%
O=C(OCc1nnc(-c2ccccc2)o1)c1cn(-c2ccccc2)nc1-c1ccccc1 4.52%
O=C1CC(c2cccs2)c2ccc3ccccc3c2N1 (stereo not given) 6.36%
OC1CCN(Cc2cccc3ccccc23)CC1 14.2%
COc1ccc(-c2nnn(CC(=O)NCCc3c[nH]c4ccccc34)n2)cc1OC 7.85%
COc1cc(/C=C2/C(=O)NN(c3ccc(F)cc3)C2=O)cc(Cl)c1O 20.4%
COc1cc(/C=C2/C(=O)NN(c3ccccc3)C2=O)cc(Br)c1O 23.7%
COc1cccc(C2=CC(=O)C[C@H](c3ccc4c(c3)OCO4)C2)c1OC 6.37%
O=c1c2ccccc2sn1-c1ccc(S(=O)(=O)N2CCCCC2)cc1 10.2%
Cc1nn(-c2ccc(Cl)cc2Cl)c(=O)c2ccccc12 -1.03%
Cc1cc(=O)cc(C)n1-c1ccc(Cl)cc1 5%
O=c1c2ccccc2sc2ccc(Cl)cc12 5.89%
O=c1c2cc([N+](=O)[O-])ccc2sn1-c1ccccc1 17.4%
O=c1c2ccccc2cnn1-c1ccc(Cl)cc1 1.97%
O=c1c2ccccc2ncn1-c1cccc(Cl)c1 5.62%
CC1=CC(C)(C)N(C)C(=O)N1c1ccc(Cl)cc1 6.14%
O=c1c2cnn(-c3ccccc3)c2ncn1Cc1ccccc1F 7.32%
CC(=O)c1ccc(-c2nnc(CCC(=O)N3CCCC(C(=O)CC(C)C)C3)o2)s1 (stereo not given) 9.2%
CCn1c(SCC(=O)NCCOC)nc2sc3c(c2c1=O)CCCC3 6.34%
CC1CCCCC1NC(=O)CCn1c(=O)sc2ccccc21 (stereo not given) 12.2%
CN(CC(=O)Nc1ccc(N2CCOCC2)cc1)CC(=O)Nc1ccccc1C#N 6.72%
O=c1oc2cc(Br)ccc2n1Cc1ccccc1 13.7%
CCc1nnc(NC(=O)c2cccc(S(=O)(=O)N3CCCCC3)c2)s1 10.2%
COC(=O)Cc1c(O)ccn(CCc2ccc(OC)c(OC)c2)c1=O 5.94%
Cc1ccc(S(=O)(=O)N2C[C@@H](C)[C@]3(C2)[C@H](O)[C@H](OC(=O)NC2CCCC2)C[C@H]2C(=O)N(c4ccccc4)C(=O)[C@H]23)cc1 15.8%
CSc1nc2c(C)c(C)c(C)c(C)c2[nH]1 2.42%
CCOC(=O)N1CCN(C(=O)CC(C(=O)N2CCc3ccccc32)n2ccnc2)CC1 (stereo not given) 4.9%
O=C(COc1ccc2c3c(c(=O)oc2c1)CCCC3)NCCN1CCOCC1 1.04%
CCOC(=O)C1=C(O)/C(=C\c2cccc(OC)c2)N=C1C 7.59%
CCOC(=O)C1=C(O)/C(=C/c2cc(OC)c(OC)c(OC)c2)N=C1C 2.56%
COC(=O)C1=C(O)/C(=C/c2cccc(OC)c2O)N=C1C 28.1%
COC(=O)C1=C(O)/C(=C\c2sccc2C)N=C1C 10.9%
COC(=O)C1=C(O)/C(=C/c2ccc(OCC(=O)Nc3ccc(OC)cc3)cc2)N=C1C 6.48%
CCOC(=O)C1=C(O)/C(=C\c2ccc(OC)c(OC)c2)N=C1C -1.28%
CN1CCN(NC(=O)c2cc([N+](=O)[O-])cc([N+](=O)[O-])c2)CC1 -0.16%
CCC(C)NC(=O)CN(c1cc(C)cc(C)c1)S(=O)(=O)c1c(C)[nH]c(=O)[nH]c1=O (stereo not given) 9.01%
CCCC(=O)Nc1ccc2c(c1)nc(CCNC(=O)c1ccccc1)n2C 1.08%
Cc1nonc1CN(C)C(=O)c1cc(COc2ccc(F)cc2Cl)on1 1.26%
Cn1c(=O)c2c(nc(N3CCNCC3)n2Cc2cccc3ccccc23)n(C)c1=O 6.58%
Cc1cccc(C(=O)NCC(=O)NNC(=O)c2ccccc2O)c1 2.8%
Cc1ccc(NC(=O)c2cc(N3C(=O)CCC3=O)ccc2N2CCCCC2)cc1 5.7%
CCN(CC)c1ccc(N=Cc2ccc(N(CC)CC)cc2O)cc1 6.98%
CCN(CC)c1ccc(N=Cc2ccc([N+](=O)[O-])o2)cc1 25.9%
COc1ccc(N=Cc2c(O)[nH]c3ccccc23)cc1 9.26%
Oc1[nH]c2ccccc2c1C=Nc1ccccc1 11.5%
CC1(C)CC(=O)C=C(NCCN2CCN(C(=S)NC3CCCCC3)CC2)C1 -3.74%
CN(Cc1ccccc1)S(=O)(=O)c1ccc(Cl)nc1 11.5%
CCOC(=O)c1ccccc1NC(=O)COC(=O)CCNS(=O)(=O)c1cccs1 3.03%
COc1ccc(NC(=O)NNC(=O)C(C)Oc2ccc3ccccc3c2)cc1 (stereo not given) 3.58%
S=C(NCCc1ccccc1)Nc1ccc(Nc2ccccc2)cc1 26.5%
O=C(Nc1ccc(Nc2ccccc2)cc1)c1c(F)c(F)c(F)c(F)c1F -3.02%
O=C(Nc1ccc(Nc2ccccc2)cc1)C(Cl)(Cl)Cl 12.3%
Cc1ccc(Nc2ccccc2)cc1 6.69%
Cc1ccc(C)c(OCCC(=O)OCC(=O)Nc2cc(S(=O)(=O)N3CCCCC3)ccc2C)c1 0.95%
CC1CCN(C(=O)c2ccc(NS(=O)(=O)c3ccc4[nH]c(=O)[nH]c4c3)cc2)CC1 8.71%
CN(CC(=O)O/N=C(\N)c1ccc([N+](=O)[O-])cc1)S(=O)(=O)c1ccccc1 -3.85%
O=C(/C=C/C(Cl)(Cl)Cl)Nc1ccc(Cl)cc1 9.68%
CC1=NN(c2ccccc2)C(=O)C1C(=O)c1ccccc1 (stereo not given) 12.2%
CC1=NN(c2ccccc2)C(=O)C1C=Nc1ccccc1O (stereo not given) 14.8%
O=C(NC1(C(F)(F)F)C(=O)Nc2c1c(=O)[nH]c(=O)n2Cc1ccccc1)c1ccco1 (stereo not given) 6.82%
OCCN1CCN(CCOc2ccccc2-c2ccccc2)CC1 -0.13%
CC1CN(CCOc2ccccc2-c2ccccc2)CC(C)O1 (stereo not given) 18%
CCN1CCN(CCOc2ccccc2-c2ccccc2)CC1 7.05%
OCCCN1CCN(CCCOc2ccccc2-c2ccccc2)CC1 5.09%
c1ccc(-c2ccccc2OCCCN2CCOCC2)cc1 27.2%
CCOc1ccccc1OCCOCCN1CC(C)OC(C)C1 (stereo not given) 17.3%
c1ccc(-c2ccccc2OCCOCCN2CCNCC2)cc1 31.8%
c1ccc(-c2ccccc2OCCOCCN2CCCCC2)cc1 17.9%
Cc1ccc(C(=O)COC(=O)c2cnccn2)cc1 -2.3%
O=C(C1CCCN(S(=O)(=O)c2ccc(Cl)cc2)C1)N(Cc1cccs1)C1CC1 (stereo not given) 6.33%
CCn1c(SCC(=O)Nc2cc(C)on2)nnc1-c1ccc(OC)cc1 -3.69%
OC(CNCc1cccs1)c1ccccc1 (stereo not given) 8.64%
COc1cccc(CN2CCN(S(=O)(=O)c3ccc(Cl)s3)CC2)c1 -1.96%
CCOc1ccc(/C=N/n2cc(-c3ccccc3)[nH]c2=S)cc1 7.02%
CCOC(=O)C1(C(=O)OCC)NC(=O)CC1CC(C)C (stereo not given) 0.34%
COc1ccc(NC(=S)NCCc2ccc(F)cc2)c(OC)c1 5.59%
